This is a sample that favours compounds with a hit; in the whole collection about 2.7% have one here.
MPTP inh = inhibitors of mitochondrial permeability transition pore; 360,000 tested, 1.4% active; isolated mouse mitochondria, Ca2+ swelling absorbance, 30 min; AID 602449; inhibition, % at 10 µM;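 active = inhibition of 50% or more, scaled per plate between neutral and stimulator controls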;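 also: 0% = DMSO wells given calcium and 100% = 1 mM EGTA wells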
NadD inh = inhibitors of Staphylococcus aureus NadD; purified NadD enzyme, colorimetric absorbance read-out; inhibition, % at 20 µM; 360,000 tested, 0.78% active; AID 602399; in the data active = inhibition above about 26%
aDG glyco up = increases alpha dystroglycan glycosylation | Pro5-aDG cells, alpha-DG glycosylation AlphaScreen (IIH6); 0% Pro5, 100% B10-LARGE cell signal | 360,000 tested, 0.22% active | activation, % at 10 µM | AID 624168;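 active = activation of at least 8% versus controls, or a plate z-score of at least 8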;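 also: Pro5 are CHO cells carrying HIG-tagged alpha-DG that lacks glycosylation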
TAG inh = triacylglycerol accumulation inhibition; H9c2 cells, Nile Red lipid (TAG) fluorescence; cells loaded with 200 µM oleic acid; inhibition, % at 12.5 µM; 230,000 tested, 0.66% active;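 active = pattern-corrected inhibition of lipid staining of at least 50% with the nuclear-stain viability signal not falling by more than 50%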;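 also: 0% = DMSO wells and 100% = triacsin C control wells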
Rh123 counter = membrane potential counter-screen of mitochondrial pore inhibitors; shares compounds with MPTP inh; isolated mitochondria, Rhodamine 123 fluorescence; inhibition, % at 10 µM; 5,000 tested, 78% active; in the data active = inhibition above about 22%;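 also: 0% = DMSO vehicle and 100% = positive control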
MPTP abs DR = dose response confirmation of mitochondrial permeability transition pore inhibitors. shares compounds with MPTP inh. isolated mitochondria swelling, absorbance. IC50, µM. 780 tested, 58% active. AID 651561; in the data active = IC50 below about 20 µM
MPTP counter DR = MPTP inhibitor counter-screen activity, dose response; IC50, µM; isolated mitochondria counterscreen, fluorescence read-out; 780 tested, 49% active; shares compounds with MPTP inh; in the data active = IC50 below about 80 µM
* hit, by the source's call; i = inactive; / = not tested or not shown.

SMILES	MPTP inh	NadD inh	aDG glyco up	TAG inh	Rh123 counter	others
O=[N+]([O-])c1ccc(C(c2ccc([N+](=O)[O-])cc2)c2ccc([N+](=O)[O-])cc2)cc1	14.9	-4.0	0.5	1.4	/
CCC(=NCc1ccc2c(c1)OCO2)c1c(O)n(C2CCCCC2)c(=O)[nH]c1=O	77.9*	1.8	3.0	-121.9	67.8*
COc1ccc2c(c1)C13CCN(C)C(C2)C1CCC1(C3)OCCO1 (stereo not drawn)	-0.6	-0.2	0.0	0.1	/
O=C(Nc1ccc(Cl)cc1)OC1CN2CCC1CC2 (stereo not drawn)	77.8*	-3.1	0.0	-0.4	92.8*
O=S(=O)(c1ccccc1)N1Cc2ccccc2-n2nncc2C1	0.0	-2.5	0.0	-3.6	/
Cn1cccc1CN1CCN(C(=O)COc2ccccc2)CC1	14.1	1.9	-0.1	/	/
O=C(Nc1ccc(Br)cc1)N1C[C@H]2C[C@@H](C1)c1cccc(=O)n1C2	-2.8	3.5	0.0	/	/
CCCCn1nnnc1C(CCSC)N1CCC2(CC1)C(=O)NCN2c1ccccc1 (stereo not drawn)	-0.4	-5.0	-0.2	/	/
CCCCCc1nc2c(c(=O)c3ccccc3n2C)c(=O)n1C1CCCCCC1	87.4*	22.6	2.7	/	-5.0
CCCCN1C(=O)/C(=C\c2ccco2)C(=O)N(CCc2ccccc2)C1=O	67.7*	13.5	0.0	3.2	-6.3
c1ccc(-c2cc(-c3ccccc3)[n+](-c3ccccc3)c(-c3ccccc3)c2)cc1	63.7*	5.0	0.3	40.4	88.9*
CNC(=O)C[C@H]1CC[C@@H]2NC[C@H](O)COC[C@H]2O1	0.1	/	-0.1	/	/
CC(C)(C)c1cc(C=C(C#N)C#N)cc(C(C)(C)C)c1O	108.1*	-5.3	0.8	-17.3	89.2*
O=C(c1cc(C(=O)NCc2ccccc2)c(=O)n(Cc2ccccc2)c1)c1cc(Cl)ccc1O	82.4*	20.2	-0.3	10.7	75.4*
Nc1c2c(nc3sc4c(c13)CCCCC4)CCCC2	88.0*	-3.4	0.9	4.9	80.0*
CC(NCc1ccc(Cl)cc1Cl)C(O)c1ccccc1 (stereo not drawn)	1.4	-3.0	0.4	/	/
c1ccc(CCCN2CCN(CCOC(c3ccccc3)c3ccccc3)CC2)cc1	80.1*	-3.8	0.2	-6.7	-2.3
CCOC(=O)[C@]12Cc3cc(OC)ccc3[C@H]1N(CCC(=O)OC)C(=O)c1cc(OC)ccc12	-0.5	0.8	-0.1	/	/
Cc1[nH]n(-c2ccccc2)c(=O)c1C(c1ccc([N+](=O)[O-])cc1)c1c(C)[nH]n(-c2ccccc2)c1=O	96.1*	24.1	-0.4	9.6	75.8*
O=C1NCN(c2ccccc2)C12CCN(C(c1nnnn1C1CCCCC1)C1CC1)CC2 (stereo not drawn)	1.3	6.6	0.1	/	/
CC(C)CN1Cc2cc(-c3cccc(F)c3)ccc2-n2nncc2C1	0.0	-3.2	0.1	/	/
Fc1ccc(C(OCCN2CCN(CCCc3ccccc3)CC2)c2ccc(F)cc2)cc1	96.9*	7.7	0.7	-9.4	2.9
CCCCCSc1cc(OC)c(CCN(C)C)cc1OC	83.8*	-4.8	1.6	15.6	-8.2	MPTP abs DR=6.33*;MPTP counter DR=>80
CCCCCSc1cc(O)c(C(CNC)C(C)C)cc1OC (stereo not drawn)	15.3	-6.3	0.9	/	/
O=C(Nc1cccc(Cl)c1)OC1CN2CCC1CC2 (stereo not drawn)	92.1*	-2.5	0.2	-14.9	88.1*
SMILES	MPTP inh	NadD inh	aDG glyco up	TAG inh	Rh123 counter	others
CCN1C(=O)C(=Cc2ccc(C)s2)C(=O)N(CC)C1=S	72.6*	16.8	0.5	/	-6.4
CN(C)CCOC(=O)c1cn(Cc2ccccc2)c2ccccc12	59.0*	-5.1	0.7	12.3	-7.7	MPTP abs DR=17.6*;MPTP counter DR=>80
c1ccc2c(CN3CCCCCC3)c[nH]c2c1	-0.2	-3.5	0.1	/	/
Oc1ccc(Cl)c(Cl)c1	1.9	0.2	0.0	/	/
O=C1NC(=O)C(=Cc2ccc(-c3ccccc3[N+](=O)[O-])o2)C(=O)N1	50.8*	23.5	0.2	0.1	46.9*
O=C(O)CCCc1ccc(N(CCCl)CCCl)cc1	-1.9	-3.0	-0.2	18.0	/
COC(=O)C1=Nc2ccccc2/C1=C\c1c(O)n(-c2cc(OC)ccc2OC)c(=O)[nH]c1=O	58.1*	15.7	-0.1	-15.4	-3.3	MPTP abs DR=i;MPTP counter DR=>80
CC(C)CCNC(=O)c1cc(C(=O)c2cc(Br)ccc2O)cn(CCC(C)C)c1=O	93.3*	3.2	-0.2	0.9	7.0	MPTP abs DR=>100;MPTP counter DR=<2.5*
O=c1[nH]c2ccccc2n1C1CCN(C(CCc2ccccc2)c2nnnn2C2CCCC2)CC1 (stereo not drawn)	0.5	7.9	-0.5	/	/
